# Reference: the supplement of paper PMC10646978
# ± gives the standard deviation.
# What was measured:
# Settings in all cases: modulator concentration 10 µM
# [1] = tested on: RAW-Dual (murine macrophage reporter line); experiment: NF-kB reporter (SEAP) activity fold change vs agonist alone; higher = enhanced NF-kB activity
# In short: (§1)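 Compound reached 10 μM final in each well by pin transfer, onto RAW-Dual murine macrophage reporter cells seeded at 50 000 per well in 384-well plates. After 1 hour at 37 °C, the cells were stimulated overnight with a PRR agonist. SEAP in the supernatant was read with QUANTI-Blue at 620 nm absorbance for NF-κB, and Lucia luciferase was read with QUANTI-Luc luminescence for IRF. Each signal was turned into fold change against the mean agonist-only control on the same plate, and two replicate plates were averaged with propagated errors.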
# [2] = tested on: RAW-Dual (murine macrophage reporter line); experiment: IRF reporter (Lucia luciferase) activity fold change vs agonist alone; higher = enhanced IRF activity
# In short: as §1
# [3] = tested on: RAW-Dual (murine macrophage reporter line); experiment: viability score (confluency relative to resting cells, overnight) (fraction); higher = more viable, active = viable (0.7 or more)
# In short: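 Two confluency masks, generated with IncuCyte software over all imaged wells, were applied to IncuCyte images of RAW-Dual macrophages. The cells, in 384-well plates, had been exposed overnight to 10 μM final compound. The viability score is confluency as a fraction of resting cells, and a compound met the cutoff only with both masks above 70% of resting cells.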
# [4] = agonist: CpG ODN 1826 0.5 ug/mL
SMILES,"NF-kB reporter [1, 4]",NF-kB reporter ([1]; agonist: LPS 0.1 ug/mL),NF-kB reporter ([1]; agonist: MPLA […]),IRF reporter ([2]; agonist: 3'3'-cGAMP 10 ug/mL),IRF reporter ([2]; agonist: LPS 0.1 ug/mL),IRF reporter ([2]; agonist: MPLA […]),viability score [3]
Cc1cc(CNS(=O)(=O)Cc2ccc(C(F)(F)F)cc2)c(C)o1,1.01 ± 0.087,0.963 ± 0.076,0.951 ± 0.044,1.26 ± 0.068,1.34 ± 0.083,1.37 ± 0.23,0.383 (inactive)
CC(O)(P(=O)(O)O)P(=O)(O)O,0.76 ± 0.033,0.997 ± 0.1,1.08 ± 0.079,0.956 ± 0.069,1.14 ± 0.27,1.26 ± 0.4,0.98 (active)
CC(C)n1cnc(S(=O)(=O)N2CCC(S(=O)(=O)c3nccn3C)CC2)c1,0.36 ± 0.028,0.842 ± 0.067,0.663 ± 0.048,0.935 ± 0.026,1.34 ± 0.14,1.14 ± 0.084,0.878 (active)
COc1ccccc1-c1noc(C2CN(S(=O)(=O)N(C)C)C2)n1,0.972 ± 0.051,0.982 ± 0.083,1.29 ± 0.09,1.02 ± 0.047,1.27 ± 0.26,1.54 ± 0.51,0.993 (active)
COC(=O)CNC(c1ccccc1)c1cc(Br)ccc1NC(=O)c1ccccc1Br (centres undefined),0.826 ± 0.07,0.777 ± 0.041,1.52 ± 0.053,0.632 ± 0.035,1.1 ± 0.14,1.52 ± 0.22,0.988 (active)
O=C(/C=C/C=C/c1ccc2c(c1)OCO2)N1CCCCC1,0.974 ± 0.093,1 ± 0.097,1.17 ± 0.062,0.842 ± 0.052,1.04 ± 0.16,1.07 ± 0.26,1.03 (active)
O=c1cc(-c2ccccc2)oc2cc(O)c(O)c(O)c12,1.51 ± 0.5,1.09 ± 0.075,1.2 ± 0.15,0.649 ± 0.034,1 ± 0.15,0.967 ± 0.12,0.992 (active)
Cc1cc(OCC(=O)Nc2ccc(Cl)c(C(F)(F)F)c2)ccc1Cl,0.934 ± 0.079,0.942 ± 0.056,1.24 ± 0.11,1.02 ± 0.051,1.7 ± 0.1,1.83 ± 0.19,0.971 (active)
C#Cc1cccc(Nc2ncnc3cc(OC)c(OCCCCCCC(=O)NO)cc23)c1,1.12 ± 0.058,1.45 ± 0.11,2.44 ± 0.12,0.563 ± 0.034,0.43 ± 0.029,0.581 ± 0.068,0.973 (active)
CCCCCCCCCCCC1=C(O)C(=O)C=C(O)C1=O,0.901 ± 0.22,0.642 ± 0.034,0.675 ± 0.045,0.566 ± 0.019,0.823 ± 0.09,0.774 ± 0.086,0.167 (inactive)
C[C@H](Oc1ccc(S(C)(=O)=O)cc1C(=O)N1CCN(c2ncc(C(F)(F)F)cc2F)CC1)C(F)(F)F,0.902 ± 0.073,0.807 ± 0.11,0.936 ± 0.056,0.821 ± 0.074,1.03 ± 0.038,0.706 ± 0.15,1 (active)
C=CCNc1oc(Cc2cccc3ccccc23)nc1C#N,0.818 ± 0.039,1.04 ± 0.091,1.13 ± 0.062,0.731 ± 0.036,1.16 ± 0.25,1.28 ± 0.4,0.952 (active)
COc1ccccc1N1CCN(CC(O)COc2cccc3ccccc23)CC1 (centres undefined),0.878 ± 0.22,1.21 ± 0.2,0.711 ± 0.04,0.719 ± 0.026,1.6 ± 0.14,1.35 ± 0.13,0.967 (active)
COC(=O)C1=C(C)NC(=O)CC1c1cc([N+](=O)[O-])ccc1Cl (centres undefined),0.933 ± 0.055,0.986 ± 0.11,0.955 ± 0.058,0.966 ± 0.032,1.16 ± 0.099,0.994 ± 0.24,0.988 (active)
CC[C@@]1(O)C(=O)OCc2c1cc1n(c2=O)Cc2cc3c(CN(C)C)c(O)ccc3nc2-1 [Prestw-1196],2.33 ± 0.13,1.27 ± 0.08,2.43 ± 0.16,2.88 ± 0.099,3.79 ± 0.35,3.07 ± 0.43,0.689 (inactive)
O=C(OCCO)c1cc(Cl)c(C(=O)OCCO)cc1Cl,0.979 ± 0.062,1 ± 0.065,0.936 ± 0.079,0.987 ± 0.034,1.49 ± 0.1,1.23 ± 0.11,1 (active)
Brc1ccc(CN2C3=NCCCN3c3ccccc32)cc1.Cl,0.263 ± 0.023,0.826 ± 0.054,1.34 ± 0.092,0.735 ± 0.089,0.984 ± 0.049,0.905 ± 0.11,0.96 (active)
CN(C)S(=O)(=O)N1CCC(CNC(=O)NC2CCCC2)CC1,0.963 ± 0.098,1.09 ± 0.098,0.818 ± 0.11,0.958 ± 0.1,1.04 ± 0.062,0.874 ± 0.31,1 (active)
O=C(Nc1ccc([N+](=O)[O-])cc1)Nc1ccc(Cl)cn1,0.838 ± 0.065,0.942 ± 0.074,0.986 ± 0.14,0.893 ± 0.041,1.39 ± 0.1,1.61 ± 0.14,1 (active)

SMILES,"NF-kB reporter [1, 4]",NF-kB reporter ([1]; agonist: LPS 0.1 ug/mL),NF-kB reporter ([1]; agonist: MPLA […]),IRF reporter ([2]; agonist: 3'3'-cGAMP 10 ug/mL),IRF reporter ([2]; agonist: LPS 0.1 ug/mL),IRF reporter ([2]; agonist: MPLA […]),viability score [3]
CCOc1ccc(Cc2cc([C@@H]3O[C@H](SC)[C@@H](O)[C@H](O)[C@H]3O)ccc2Cl)cc1,0.968 ± 0.25,1.27 ± 0.072,1.06 ± 0.098,1.03 ± 0.053,0.957 ± 0.18,1.07 ± 0.11,0.694 (inactive)
CCN1CCN(S(=O)(=O)c2ccc(Oc3ccccc3)cc2)CC1,1 ± 0.061,1.01 ± 0.11,1.09 ± 0.036,0.905 ± 0.043,1.09 ± 0.1,1.03 ± 0.21,0.996 (active)
CCOC(=O)C1=C(C)NC(C)=C(C(=O)OCC)C1c1cc(Cl)cc(Cl)c1OC,0.478 ± 0.064,0.44 ± 0.037,1.05 ± 0.1,1.07 ± 0.16,0.852 ± 0.039,2.23 ± 0.43,0.216 (inactive)
COc1cc(-c2nnc(SCc3ccc([N+](=O)[O-])cc3)n2-c2ccccc2)cc(OC)c1OC,0.986 ± 0.095,0.942 ± 0.053,0.994 ± 0.074,1.07 ± 0.067,1.37 ± 0.2,0.969 ± 0.06,1.01 (active)
Cc1ccc(N2C(=O)C(=CC3CC=CCC3)SC2=S)cc1 (centres undefined),0.652 ± 0.054,0.835 ± 0.039,0.817 ± 0.076,0.397 ± 0.022,1.04 ± 0.075,0.963 ± 0.1,0.973 (active)
O=C(CCC(=O)NN=Cc1ccc(O)cc1O)NN=Cc1ccc(O)cc1O,0.934 ± 0.084,1.05 ± 0.067,0.978 ± 0.11,0.944 ± 0.042,1.52 ± 0.18,1.26 ± 0.13,0.994 (active)
O=C(O)C1C(c2ccccc2)C(C(=O)OCc2ccccc2)C1c1ccccc1 (centres undefined),0.926 ± 0.089,1.09 ± 0.062,1.05 ± 0.079,1.03 ± 0.078,1.24 ± 0.087,1.03 ± 0.076,1.01 (active)
COc1ccccc1N1CCN(c2ncnc3c2cnn3-c2cc(C)cc(C)c2)CC1,1.2 ± 0.067,1.16 ± 0.1,1.19 ± 0.042,1.01 ± 0.049,1.05 ± 0.098,1.08 ± 0.16,0.997 (active)
COc1cc2c(cc1OC)C1C(=O)c3ccc4c(c3OC1CO2)CCC(C)(C)O4 (centres undefined),0.91 ± 0.073,1.02 ± 0.075,1.67 ± 0.16,0.824 ± 0.026,1.52 ± 0.24,1.75 ± 0.36,1.02 (active)
CC1(C)CC(=O)C=C(Nc2ccc(Br)c(Cl)c2)C1,0.734 ± 0.066,0.962 ± 0.067,0.839 ± 0.083,1.14 ± 0.06,1.08 ± 0.066,1.08 ± 0.12,1.02 (active)
CS(=O)(=O)N1CC(C(=O)N2CCN(c3cccc(Cl)c3Cl)CC2)C1,1.16 ± 0.065,1.08 ± 0.12,0.985 ± 0.027,0.906 ± 0.035,0.935 ± 0.082,0.958 ± 0.13,0.999 (active)
Cc1ccc(OCC(=O)NN=Cc2cc(Br)cc(Br)c2O)c([N+](=O)[O-])c1,0.928 ± 0.071,0.908 ± 0.11,1.08 ± 0.17,1.01 ± 0.073,1.33 ± 0.26,1.47 ± 0.33,1.02 (active)
CN1CCN(C(=O)C(C)(c2ccccc2)c2ccccc2)CC1,0.804 ± 0.063,1.1 ± 0.062,0.946 ± 0.056,0.981 ± 0.039,1.22 ± 0.13,1.08 ± 0.17,1 (active)
NC(=O)c1ncn([C@@H]2O[C@H](CO)[C@@H](O)[C@H]2O)n1,0.766 ± 0.17,1.07 ± 0.14,0.86 ± 0.084,1.16 ± 0.05,1.66 ± 0.22,1.77 ± 0.18,0.986 (active)
Cc1ccc(-n2nc(C(C)(C)C)cc2NC(=O)NCc2cc(F)ccc2Oc2ccc3c(cnn3CCO)c2)cc1,0.878 ± 0.046,0.942 ± 0.15,0.964 ± 0.056,1.06 ± 0.058,1.19 ± 0.22,1.24 ± 0.44,1.01 (active)
O=Cc1c[nH]c2ccccc12,0.913 ± 0.2,1.5 ± 0.14,1.4 ± 0.23,0.982 ± 0.04,1.25 ± 0.26,1.54 ± 0.16,0.985 (active)
COc1ccc(C=CC(=O)Nc2ccc([N+](=O)[O-])cc2)cc1Br,1.06 ± 0.17,0.991 ± 0.14,0.905 ± 0.11,0.996 ± 0.044,1.28 ± 0.18,1.43 ± 0.42,1.01 (active)
OCc1ccccc1OC1OC(CO)C(O)C(O)C1O (centres undefined),1.13 ± 0.27,1.07 ± 0.094,1.05 ± 0.069,0.889 ± 0.03,1.22 ± 0.23,1.13 ± 0.19,1 (active)
